This passage reports composite z-score and z-score results from PubChem BioAssay.

Each structure is given as a SMILES string. Activity calls are given as the source filed them. Unless noted, how the calls were made is not given here.

The subject of test [1] is Wnt5a (protein binding on small-molecule microarray). As to the kind of experiment: Wnt5a binders on small-molecule microarray, primary screen, biophysical, 635/667 nm fluorescence (AID 1142).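 Further: fluorescence read at 667 nm with signal to noise per printed feature.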 To be noted: 635 nm fluorescence, higher = more signal.
Test [2] in a line: cell viability in Huh7 cells, primary screen, cytotoxicity control for HCV replication inhibitor project, CellTiter-Glo luminescence, basal, 48 h (AID 1143).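 Further: Huh7 hepatoma cells carrying a hepatitis C replication reporter with no stimulus; test concentration not given here.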 To be noted: Huh7 HCV replicon, higher = more signal, called active from +8 up or from −8 down. (Cellular ATP, detected with luciferase, serves as a proxy for viable cell number.)
A short description of test [3]: P. aeruginosa biofilm formation inhibitors, primary screen, PAO1 strain, BacTiter-Glo luminescence, LB-PBS (AID 1144). To be noted: 12 h, higher = more signal.
A short description of test [4]: CREB reporter modulators without forskolin, primary screen, cell-based, PC12, CRE-LacZ reporter, unstimulated (AID 1145). To be noted: no forskolin, luminescence, 4.5 h, higher = more signal, called active from +8 up or from −8 down.
A short description of test [5]: CREB reporter modulators under forskolin, primary screen, cell-based, PC12, CRE-LacZ reporter, forskolin-stimulated (AID 1146).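 Further: PC12 cells with 6xCRE LacZ reporter stimulated by forskolin 10 µM; beta-galactosidase reporter signal reflecting CREB driven transcription.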 To be noted: luminescence, 4.5 h, higher = more signal, called active from +8 up or from −8 down.
Test [6] addresses Streptavidin (Streptomyces avidinii) (UniProt P22629). The experiment in a line: streptavidin binders on small-molecule microarray, primary screen, artefact control for SMM compound annotation, biophysical, 635/667 nm fluorescence (AID 1147).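 Further: signal reflects streptavidin binding to arrayed compounds as a control protein.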 To be noted: streptavidin binding, higher = more signal.
Test [7] is described as follows: small-molecule binders of probe aInhba, primary screen, biochemical, small-molecule microarray, 635/667 nm fluorescence (AID 1148).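 Further: score merges 667nm spot fluorescence with signal-to-noise for antibody binding to printed compounds.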 As to conditions: higher = more signal.
In test [8] the target is Torsin-1A (Homo sapiens) (UniProt O14656). The experiment in a line: torsin A binders from cell lysate, primary screen, small-molecule microarray, wild-type, 635/667 nm (AID 1149). As to conditions: COS7 hTOR1A-WT lysate, 635 nm fluorescence, higher = more signal.
Chain of Torsin-1A (Homo sapiens) (O14656 whole entry, looked up): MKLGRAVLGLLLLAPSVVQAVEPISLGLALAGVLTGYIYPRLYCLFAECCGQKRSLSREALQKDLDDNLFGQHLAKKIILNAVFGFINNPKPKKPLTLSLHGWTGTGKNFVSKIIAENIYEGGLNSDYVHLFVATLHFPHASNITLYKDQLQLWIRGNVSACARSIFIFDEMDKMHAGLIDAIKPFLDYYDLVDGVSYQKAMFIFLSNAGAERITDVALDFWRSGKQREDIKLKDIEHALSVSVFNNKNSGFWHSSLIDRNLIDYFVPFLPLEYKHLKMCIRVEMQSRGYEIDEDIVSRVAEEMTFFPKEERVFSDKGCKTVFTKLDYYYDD
Test [9] shares this target. The experiment in a line: small-molecule binders of mutant TOR1A in lysate, primary screen, cell lysate, small-molecule microarray, COS7 lysate, 635/667 nm fluorescence (AID 1150).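 Further: score pools 667 nm emission and signal to noise measuring lysate protein binding.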 To be noted: COS7 hTOR1A mutant lysate, 635 nm fluorescence, higher = more signal.
In test [10] the test system is Sonic hedgehog protein (Shh). As to the kind of experiment: small-molecule binders of Shh protein, primary screen, biochemical, small-molecule microarray, 635/667 nm fluorescence (AID 1151).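 Further: Shh protein binding to compounds spotted on small-molecule microarray slides; score combines spot fluorescence intensity with signal-to-noise across triplicate slides.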 As to conditions: small-molecule microarray binding, 635 nm fluorescence; higher = more signal.
The nature of test [11]: E. coli DRC41 culture turbidity changes, primary screen, E. coli filamentation inducer project, strain DRC41, OD650, 48 h (AID 1152).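 Further: E. coli MC1000 strain DRC41 lacking acrAB efflux pump and sulA.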 As to conditions: E. coli DRC41 (acrAB sulA), higher = more signal, called active from +8 up or from −8 down.
The nature of test [12]: small-molecule binders of probe aLefty1, primary screen, biochemical, small-molecule microarray, 635/667 nm fluorescence (AID 1153).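 Further: score merges spot fluorescence with signal-to-noise ratio from the scanned slide images.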 To be noted: higher = more signal.
A short description of test [13]: PSAC antagonists in infected red cells, primary screen, cell-based, P. falciparum Indochina, OD700, 1 h (AID 1154). To be noted: P. falciparum Indochina infected RBC osmotic lysis, higher = more signal, called active from +8 up or from −8 down.
Test [14] is described as follows: PSAC antagonists in infected red cells, primary screen, cell-based, P. falciparum Indochina, OD700, 2 h (AID 1155).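 Further: lysis reports solute entry through the parasite surface anion channel PSAC; channel blockers reduce lysis of infected cells.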 To be noted: P. falciparum Indochina infected erythrocytes, osmotic lysis OD700; higher = more signal, called active from +8 up or from −8 down.
A short description of test [15]: osmotic lysis modulators in infected erythrocytes, primary screen, PSAC antagonist project, cell-based, P. falciparum Indochina, OD700, 3 h (AID 1156). As to conditions: higher = more signal, called active from +8 up or from −8 down.
Test [16] can be described thus: PSAC antagonists in infected red cells, primary screen, cell-based, P. falciparum Indochina, OD700, 18 h (AID 1157). To be noted: P. falciparum Indochina infected erythrocytes, osmotic lysis OD700, 18 h; higher = more signal, called active from +8 up or from −8 down.
Test [17] is described as follows: modulators of S6 phosphorylation in cells, primary screen, cell-based, A549, cytoblot, luminescence, serum-stimulated (AID 1158).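 Further: serum-stimulated A549 lung adenocarcinoma cells; signal is phosphorylated S6 detected by cytoblot immunostaining with HRP secondary.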 As to conditions: A549 phospho-S6 cytoblot, 5 h, higher = more signal.
Test [18] deals with NADPH oxidase 2 (Homo sapiens) (UniProt P04839). The experiment in a line: NOX2-dependent H2O2 signal modulators, primary screen, NOX inhibitor project, cell-based, HEK293-NOX2, PMA-stimulated, Amplex Red fluorescence (AID 1159). Further: test concentration not given here. To be noted: 45 min, higher = more signal, called active from +8 up or from −8 down.
Chain of NADPH oxidase 2 (Homo sapiens) (P04839 whole entry, looked up): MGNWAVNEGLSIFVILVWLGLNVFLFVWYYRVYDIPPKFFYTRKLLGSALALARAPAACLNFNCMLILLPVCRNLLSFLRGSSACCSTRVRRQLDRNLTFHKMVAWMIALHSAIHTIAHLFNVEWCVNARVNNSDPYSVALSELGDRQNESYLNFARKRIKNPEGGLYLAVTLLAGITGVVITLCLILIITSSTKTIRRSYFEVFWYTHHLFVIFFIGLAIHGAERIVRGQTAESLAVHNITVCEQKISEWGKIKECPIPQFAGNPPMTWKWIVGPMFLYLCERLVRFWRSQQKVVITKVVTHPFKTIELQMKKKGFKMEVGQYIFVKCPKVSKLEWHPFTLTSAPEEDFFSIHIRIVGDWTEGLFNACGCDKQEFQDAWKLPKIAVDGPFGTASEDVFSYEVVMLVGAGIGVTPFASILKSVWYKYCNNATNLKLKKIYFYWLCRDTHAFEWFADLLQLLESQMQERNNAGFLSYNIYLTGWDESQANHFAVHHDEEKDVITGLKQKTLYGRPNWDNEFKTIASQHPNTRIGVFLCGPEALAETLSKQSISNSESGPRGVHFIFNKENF
The target of test [19] is NADPH oxidase 4 (Homo sapiens) (UniProt Q9NPH5). As to the kind of experiment: NOX4-dependent H2O2 signal modulators, primary screen, NOX inhibitor project, cell-based, HEK293-NOX4, tetracycline-induced, Amplex Red fluorescence (AID 1160). To be noted: 45 min, higher = more signal, called active from +8 up or from −8 down.
Chain of NADPH oxidase 4 (Homo sapiens) (Q9NPH5 whole entry, looked up): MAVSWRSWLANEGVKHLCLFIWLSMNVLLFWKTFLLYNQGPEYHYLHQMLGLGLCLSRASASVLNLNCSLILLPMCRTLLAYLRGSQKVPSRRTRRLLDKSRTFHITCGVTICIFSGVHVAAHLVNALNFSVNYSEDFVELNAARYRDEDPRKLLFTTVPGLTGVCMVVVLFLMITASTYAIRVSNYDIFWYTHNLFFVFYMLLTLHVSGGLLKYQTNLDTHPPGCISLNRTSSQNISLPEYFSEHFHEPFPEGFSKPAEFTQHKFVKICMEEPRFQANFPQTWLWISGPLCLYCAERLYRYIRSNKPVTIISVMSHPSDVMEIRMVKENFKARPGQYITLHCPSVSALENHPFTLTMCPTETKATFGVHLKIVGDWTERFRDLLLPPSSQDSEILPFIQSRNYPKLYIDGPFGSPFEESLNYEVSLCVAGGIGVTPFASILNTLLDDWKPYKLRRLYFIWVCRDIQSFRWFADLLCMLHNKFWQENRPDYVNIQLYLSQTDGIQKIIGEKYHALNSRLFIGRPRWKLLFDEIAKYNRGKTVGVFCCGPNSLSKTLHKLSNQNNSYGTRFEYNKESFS
In test [20] the target is NADPH oxidase 5 (Homo sapiens) (UniProt Q96PH1). As to the kind of experiment: NOX5-dependent H2O2 signal modulators, primary screen, NOX inhibitor project, cell-based, HEK293-NOX5, Amplex Red fluorescence (AID 1161). To be noted: HEK293-NOX5, ionomycin, 45 min, higher = more signal.
Chain of NADPH oxidase 5 (Homo sapiens) (Q96PH1 whole entry, looked up): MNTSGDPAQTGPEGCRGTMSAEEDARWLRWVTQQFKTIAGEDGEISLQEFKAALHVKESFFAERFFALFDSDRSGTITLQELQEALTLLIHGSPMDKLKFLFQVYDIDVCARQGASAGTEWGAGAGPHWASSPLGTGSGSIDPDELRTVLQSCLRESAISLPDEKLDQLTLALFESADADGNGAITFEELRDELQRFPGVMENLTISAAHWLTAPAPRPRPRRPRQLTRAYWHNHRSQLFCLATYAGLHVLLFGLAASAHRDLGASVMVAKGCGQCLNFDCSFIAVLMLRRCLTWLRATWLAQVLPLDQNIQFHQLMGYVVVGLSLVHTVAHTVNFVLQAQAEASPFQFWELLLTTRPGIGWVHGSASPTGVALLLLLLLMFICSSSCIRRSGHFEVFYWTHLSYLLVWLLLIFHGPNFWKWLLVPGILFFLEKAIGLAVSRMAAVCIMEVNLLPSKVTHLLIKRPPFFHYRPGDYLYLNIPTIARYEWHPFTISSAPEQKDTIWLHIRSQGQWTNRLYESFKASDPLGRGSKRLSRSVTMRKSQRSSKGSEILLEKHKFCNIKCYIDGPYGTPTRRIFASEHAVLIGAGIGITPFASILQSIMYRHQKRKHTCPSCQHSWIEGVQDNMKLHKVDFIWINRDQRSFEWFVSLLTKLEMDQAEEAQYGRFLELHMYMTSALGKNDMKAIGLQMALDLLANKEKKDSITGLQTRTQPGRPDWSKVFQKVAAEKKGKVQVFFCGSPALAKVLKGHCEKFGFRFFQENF

Chain of Streptavidin (Streptomyces avidinii) (P22629 whole entry, looked up): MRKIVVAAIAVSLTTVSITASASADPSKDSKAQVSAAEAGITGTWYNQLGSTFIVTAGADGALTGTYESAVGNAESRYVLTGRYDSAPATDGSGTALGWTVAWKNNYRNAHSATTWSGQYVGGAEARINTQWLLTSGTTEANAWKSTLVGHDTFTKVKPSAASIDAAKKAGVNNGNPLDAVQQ

Take `CS(=O)(=O)CCOC(=O)C1=CC(CCCO)=CC(C2CC2)N(Cc2sc3ccccc3c2Cl)C=C1C(=O)OCCS(C)(=O)=O` (stereo not given): the composite z-score in test [1] worked out at 0.296; in test [6], 1.41; in test [7] it was 0.523; in test [8], 1.15; in test [9], 1.48; in [10], 1.41. The composite z-score in test [12] came out at 0.52. Also, the z-score in test [2] is -2.27 (inactive); in test [3] it was -0.15 (inactive); in test [4] it was 2.57 (inactive); in [5], -0.655 (inactive); in [11] it was -0.406 (inactive); in test [13], 12.8 (active). The z-score is 2.13 (inactive) in [14]; 0.978 (inactive) in [15]; 1.41 (inactive) in test [16]; 0.248 in [17]; -0.739 (inactive) in test [18]; -0.315 (inactive) in [19]. The same molecule had a z-score in [20] of -1.11.

With `C=CCOC(=O)[C@H]1[C@@H]2C(=O)O[C@@H](c3ccccc3)[C@@H](c3ccccc3)N2[C@@H](c2ccc(OCCOC(=O)[C@H]3C[C@H]4C(=O)NCC(=O)N4[C@H]3c3ccc(O)cc3)cc2)[C@]12C(=O)Nc1ccccc12`, the composite z-score in [1] was determined as 0.592; in [6], 0.341; in test [7] it was 0.615; in [8], 0.603; in test [9] it was 1.14; in test [10], 2.22. For the same molecule, the composite z-score in [12] came out at 1.09. Also, the z-score in [2] was -0.525 (inactive); in test [3], -0.799 (inactive); in [4] it was -1.08 (inactive); in test [5], -0.306 (inactive); in test [11] it was 0.141 (inactive); in test [13], 2.42 (inactive). The z-score in test [14] was 1.3 (inactive); in test [15] it was 2.3 (inactive); in test [16], 0.987 (inactive); in [17], -0.295; in test [18], 2.06 (inactive); in test [19], -0.365 (inactive). Also, the z-score in test [20] is 0.00131.

Take `C[C@]1(C(=O)NCC(F)(F)F)c2ccccc2C(=O)N(Cc2cc(C(F)(F)F)cc(C(F)(F)F)c2)[C@H]1c1ccc(CO)cc1`: the composite z-score in [1] is -0.127; in test [6], -0.7; in test [7], -0.0963; in test [8] it was -0.469; in test [9] it was -0.34; in test [10], -0.21. Also, in [12], the composite z-score was determined as 0.0774. For the same molecule, the z-score in [2] was -0.286 (inactive); in test [3], 0.878 (inactive); in [4], 0.324 (inactive); in test [5], 0.0167 (inactive); in [11], 1.17 (inactive); in test [13] it was 3.54 (inactive). Further, the z-score in test [14] is -0.0979 (inactive); in test [15] it was -0.29 (inactive); in test [16] it was -0.16 (inactive); in test [17] it was 0.361; in [18], -0.905 (inactive); in test [19], 0.565 (inactive). This molecule displayed a z-score in test [20] of 0.648.

For the molecule `COC(=O)[C@@]1(Cc2ccc(F)cc2)[C@H]2c3cc(C(=O)N4CCCC4)n(CCc4c[nH]c5cc(F)ccc45)c3C[C@H]2CN1C(=O)c1ccccc1`, the composite z-score in test [1] was determined as 1.43; in test [6] it was 1.12; in [7], 0.0049; in [8], 1.2; in [9], 1.29; in [10] it was 0.0034. The composite z-score in [12] was determined as 0.429. Also, the z-score in [2] is -2.66 (inactive); in test [3] it was 0.449 (inactive); in test [4], 0.197 (inactive); in [5], 0.654 (inactive); in test [11] it was -1.22 (inactive); in [13] it was 1.76 (inactive). Moreover, the z-score is 0.456 (inactive) in test [14]; 1.86 (inactive) in test [15]; 0.984 (inactive) in [16]; 0.593 in test [17]; 0.361 (inactive) in test [18]; 1.9 (inactive) in [19]. Moreover, the z-score in test [20] came to 2.01.
